This is an account of results in PubChem BioAssay (Tox21).

A number with no mark means an inactive call. Inconclusive results are not listed. Active and inactive are the calls of the source. Unless noted, the call rests on the fitted dose curve.

Assay [1] can be described thus: qHTS assay to identify small molecule agonists of the sonic hedgehog signaling (Shh) pathway (AID 1259368).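 Further: NIH/3T3-derived 3T3Gli1-Luc cells carrying a stable Gli1-driven firefly luciferase reporter; series mostly up to about 92 µM; nearly all actives have a fitted effect of over 15% in size.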 The method in brief: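 A Gli1 transcriptional response element controlled firefly luciferase in 3T3Gli1-Luc cells. Compounds and a positive control were added 4 hr after plating, and cells were incubated a further 24 hr at 37 C before luminescence detection.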

Assay [2] concerns the target Estrogen receptor beta (Homo sapiens) (UniProt Q92731). Nature of the assay: qHTS assay to identify small molecule agonists of the estrogen receptor beta (ER-beta) signaling pathway (AID 1259377; active means well fitted activation curve with a large enough effect in the signal ratio in the repeat runs, not every such curve was filed as active; the % refers to the signal ratio). The method in brief:
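Agonist mode cell assay in GripTite HEK293T cells expressing an ER-beta fusion that drives beta-lactamase from an Upstream Activator Sequence; 16 hr compound exposure at 37C, then 2 h LiveBLAzer B/G FRET substrate at room temperature, fluorescence read-out.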

The target is the same in assay [3]. Nature of the assay: qHTS assay to identify small molecule antagonists of the estrogen receptor beta (ER-beta) signaling pathway (AID 1259378; active means well fitted inhibition curve with a large enough effect in the signal ratio in the repeat runs, not every such curve was filed as active; the % refers to the signal ratio). The method, boiled down:
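Antagonist mode: compounds added to beta-lactamase reporter HEK293T ER-beta-UAS cells stimulated with E2 (1nM final), 16 hr at 37C. LiveBLAzer B/G FRET substrate, 2 hours room temperature, fluorescence read-out.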

Assay [4] can be described thus: qHTS assay to identify small molecule agonists of the androgen receptor (AR) signaling pathway in the presence of an antagonist - cell viability counter screen (AID 1259379; active means well fitted curve in the direction sought with a large enough effect in the repeat runs; an effect the other way counts as inactive or inconclusive;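 further: MDA-kb2 human breast cancer cells carrying an MMTV luciferase reporter; series mostly up to about 92 µM; nearly all actives have a fitted effect of over 25% in size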). The method in brief: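 Seed MDA-kb2 at 3,000 cells/well; incubate 5 hr, 37C, 0% CO2. Add nilutamide to 3.0uM final, then pin compounds at 15 concentrations. Incubate 16 hr. Add CellTiter-Fluor at 15 hr, read fluorescence after 1 hr.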

Assay [5] can be described thus: qHTS assay to identify small molecule antagonists of the estrogen receptor beta (ER-beta) signaling pathway - cell viability counter screen (AID 1259382; active means well fitted curve in the direction sought with a large enough effect in the repeat runs; an effect the other way counts as inactive or inconclusive;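 further: HEK293T cells carrying ER-beta-UAS-bla reporter stimulated with estradiol; series mostly up to about 92 µM; nearly all actives have a fitted effect of over 55% in size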). The method in brief:
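In this multiplexed counter screen, cells were seeded at 2,000 per well in medium with 2% charcoal-stripped FBS and incubated 6 hr before compound and 1nM final E2 were added. Sixteen hours later, ATP-based luminescence reported viability.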

The target of assay [6] is Estrogen receptor (Homo sapiens) (UniProt P03372). Nature of the assay: qHTS assay to identify small molecule agonists of the estrogen receptor alpha (ER-alpha) signaling pathway in the presence of an antagonist (AID 1259383). Further: nearly all actives have a fitted effect of over 15% in size. Further: potency means the concentration at half of the fitted maximal effect. On activation: top concentration of the series differs between compounds. The method in brief:
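Stably transfected VM7Luc4E2 reporter cells, kept 5 days in charcoal-stripped serum, received ICI-182,780 at 10.0nM final before compound addition. Following 22hr incubation at 37C and 5% CO2, luciferase signal was read by luminescence.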

Assay [7] can be described thus: qHTS assay to identify small molecule agonists or antagonists of the thyroid stimulating hormone receptor (TSHR) signaling pathway - wild type cell line counter screen (AID 1259384). The method, boiled down: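 Counter screen in untransfected Hek293: compounds (15-point titration, triplicate) plus phosphodiesterase inhibitor Ro20-1724 added after 18 h plating; 30 min RT. Intracellular cAMP via competitive d2/cryptate immunoassay, 1 h incubation.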

Assay [8] is described as follows: qHTS assay to identify small molecule agonists of the estrogen receptor beta (ER-beta) signaling pathway - cell viability counter screen (AID 1259380; active means well fitted curve in the direction sought with a large enough effect in the repeat runs; an effect the other way counts as inactive or inconclusive; further: nearly all actives have a fitted effect of over 30% in size). The method, boiled down:
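CellTiter-Glo read, 30 min RT, same wells as bla assay; cells ER-beta-UAS-bla HEK293T; 16 hr compound, 37C; medium 2% charcoal-stripped FBS.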

The nature of assay [9]: qHTS assay to identify small molecule antagonists of the sonic hedgehog signaling (Shh) pathway (AID 1259369). Further: nearly all actives have a fitted effect of over 45% in size. The method in brief:
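For antagonist detection, the reporter line received test compounds together with conditioned medium, incubated 24hr at 37 C, 5% CO2, then luminescence was recorded following 30min room-temperature luciferase reagent incubation.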

The target in assay [10] is Androgen receptor (Homo sapiens) (UniProt P10275). Nature of the assay: qHTS assay to identify small molecule agonists of the androgen receptor (AR) signaling pathway in the presence of an antagonist (AID 1259381). Further: nearly all actives have a fitted effect of over 15% in size. The method in brief: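 Test compounds at 15 concentrations were incubated for 16hr with MDA-kb2 reporter cells in presence of 3.0uM nilutamide (final). Signal: ONE-Glo luciferase luminescence.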
Sequence of Androgen receptor (Homo sapiens) (P10275 whole entry, looked up): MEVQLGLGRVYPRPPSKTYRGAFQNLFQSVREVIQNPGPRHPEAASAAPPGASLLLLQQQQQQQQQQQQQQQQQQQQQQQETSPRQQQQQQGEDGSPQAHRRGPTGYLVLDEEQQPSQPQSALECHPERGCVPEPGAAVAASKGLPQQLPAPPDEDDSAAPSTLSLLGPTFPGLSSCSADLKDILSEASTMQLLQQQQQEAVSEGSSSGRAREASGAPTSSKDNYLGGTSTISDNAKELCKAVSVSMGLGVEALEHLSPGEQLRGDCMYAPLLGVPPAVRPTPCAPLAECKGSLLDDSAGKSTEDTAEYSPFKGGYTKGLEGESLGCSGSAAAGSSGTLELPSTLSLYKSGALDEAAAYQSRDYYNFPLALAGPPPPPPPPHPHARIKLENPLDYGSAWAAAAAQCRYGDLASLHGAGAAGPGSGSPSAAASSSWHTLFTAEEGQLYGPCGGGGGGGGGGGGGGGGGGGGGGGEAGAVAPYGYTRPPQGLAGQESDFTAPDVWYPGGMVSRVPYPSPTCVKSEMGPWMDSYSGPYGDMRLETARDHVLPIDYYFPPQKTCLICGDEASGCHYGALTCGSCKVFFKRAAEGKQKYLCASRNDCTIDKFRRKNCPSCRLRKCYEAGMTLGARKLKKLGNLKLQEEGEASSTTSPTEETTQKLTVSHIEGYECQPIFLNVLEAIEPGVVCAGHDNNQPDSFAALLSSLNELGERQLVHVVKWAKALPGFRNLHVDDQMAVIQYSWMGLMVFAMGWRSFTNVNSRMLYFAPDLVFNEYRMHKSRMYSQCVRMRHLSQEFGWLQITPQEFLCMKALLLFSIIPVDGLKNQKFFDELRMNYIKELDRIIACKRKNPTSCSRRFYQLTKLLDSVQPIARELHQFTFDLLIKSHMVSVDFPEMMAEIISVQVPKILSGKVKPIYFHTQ

Sequence of Estrogen receptor beta (Homo sapiens) (Q92731 whole entry, looked up, the tested form may be a part): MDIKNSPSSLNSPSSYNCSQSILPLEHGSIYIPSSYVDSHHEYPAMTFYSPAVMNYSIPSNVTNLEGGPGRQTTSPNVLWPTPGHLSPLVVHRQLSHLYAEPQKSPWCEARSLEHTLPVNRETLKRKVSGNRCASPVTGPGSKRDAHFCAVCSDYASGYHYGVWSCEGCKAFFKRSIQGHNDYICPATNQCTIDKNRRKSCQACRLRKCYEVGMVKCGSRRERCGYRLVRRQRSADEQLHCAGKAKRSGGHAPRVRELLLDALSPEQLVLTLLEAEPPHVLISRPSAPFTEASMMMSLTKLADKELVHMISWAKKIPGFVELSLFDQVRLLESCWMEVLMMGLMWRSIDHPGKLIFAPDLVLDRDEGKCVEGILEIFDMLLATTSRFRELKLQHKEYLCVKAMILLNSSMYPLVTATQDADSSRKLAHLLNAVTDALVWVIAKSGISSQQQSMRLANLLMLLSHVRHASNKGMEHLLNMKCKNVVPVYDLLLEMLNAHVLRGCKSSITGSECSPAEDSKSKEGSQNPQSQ
Sequence of Estrogen receptor (Homo sapiens) (P03372 whole entry, looked up): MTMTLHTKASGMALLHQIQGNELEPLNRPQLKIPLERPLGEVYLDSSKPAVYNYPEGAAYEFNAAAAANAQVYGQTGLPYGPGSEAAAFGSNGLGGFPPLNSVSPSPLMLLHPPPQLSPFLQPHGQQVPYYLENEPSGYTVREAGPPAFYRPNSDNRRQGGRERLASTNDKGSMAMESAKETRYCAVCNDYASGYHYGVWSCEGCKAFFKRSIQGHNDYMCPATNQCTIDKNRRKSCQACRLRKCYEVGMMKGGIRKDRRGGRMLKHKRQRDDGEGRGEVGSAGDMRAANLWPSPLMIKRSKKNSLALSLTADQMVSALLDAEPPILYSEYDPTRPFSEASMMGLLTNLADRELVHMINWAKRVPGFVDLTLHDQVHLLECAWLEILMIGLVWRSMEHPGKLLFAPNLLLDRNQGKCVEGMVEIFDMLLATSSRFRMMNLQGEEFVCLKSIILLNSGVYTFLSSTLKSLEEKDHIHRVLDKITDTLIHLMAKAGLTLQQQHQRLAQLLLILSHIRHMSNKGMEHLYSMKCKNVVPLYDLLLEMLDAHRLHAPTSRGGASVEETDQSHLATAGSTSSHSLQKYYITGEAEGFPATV

`CCOc1cc(OP(=S)(OC)OC)nc(CC)n1`: the compound was called inactive in assay [1], in [3] and in assay [7]. The Potency result in assay [2], in [4], in assay [5] and in [6] was “inactive” throughout.

`Cn1c(N)nc2c3cccnc3ccc21`: the call in [1] and in assay [3] was inactive. Moreover, the Potency entry in [2], in assay [4], in assay [8], in assay [5] and in assay [6] was “inactive” each time.

`C=C(Cl)CSC(=S)N(CC)CC`: the compound was classed as inactive in assay [1] and in assay [3]. Further, the Potency result in assay [2], in [4], in [8] and in assay [5] was “inactive” in each case.

As to `CCC1(c2cccc(O)c2)CCCCN(C)C1` (stereo unspecified), the compound was called inactive in [1] and in assay [7]. Moreover, the Potency entry in assay [4], in assay [8] and in assay [5] was “inactive” each time.

As to `O=C(NC(=O)c1c(F)cccc1F)Nc1cc(Cl)c(F)c(Cl)c1F`, the compound was classed as inactive in assay [1] and in assay [7]. Also, the Potency entry in assay [4], in assay [8], in [5] and in [6] was “inactive” in each case.

Regarding `CC[C@H](O)C(C[C@H](C)N(C)C)(c1ccccc1)c1ccccc1`, the outcome in [1], in assay [3] and in [7] was inactive. The Potency result in assay [2], in assay [4] and in assay [6] was “inactive” each time.

Take `O=c1[nH]c2ccccc2o1`: the compound was called inactive in assay [1] and in assay [7]. Also, the Potency entry in assay [9], in assay [4] and in [8] was “inactive” each time.

On to `CCNc1nc(NCC)nc(SC)n1`, for which the compound was called inactive in assay [1], in [3] and in assay [7]. For the same compound, the Potency entry in assay [2], in [4], in assay [8], in assay [5] and in assay [6] was “inactive” in each case.

For `ClCCN1CCCC1`, the outcome in assay [1], in assay [3] and in assay [7] was inactive. The Potency entry in assay [2], in [4], in [8], in assay [5] and in assay [6] was “inactive” throughout.

Consider `CCc1ccc(C2CCNCC2)cc1`, for which the compound was called inactive in assay [1], in assay [3] and in assay [7]. Also, the Potency result in assay [2], in [4], in assay [8], in assay [10], in assay [5] and in [6] was “inactive” in each case.

For `CON(C)C(=O)Nc1ccc(Br)c(Cl)c1`, the compound was called inactive in assay [1], in [3] and in assay [7]. Further, the Potency entry in assay [4] and in [5] was “inactive” each time.

Take `c1ccc2c(c1)CCNC2`: the outcome in assay [1], in [3] and in assay [7] was inactive. In addition, the Potency entry in assay [2], in assay [4], in assay [8] and in assay [5] was “inactive” in each case.

In the case of `CCCCCCCC(=O)Cl`, the outcome in assay [1] and in [7] was inactive. Moreover, the Potency entry in assay [9], in assay [4], in assay [8] and in [6] was “inactive” throughout.

`C[C@]12C=CC(=O)C=C1CC[C@@H]1[C@@H]2CC[C@@]2(C)[C@H]1CC[C@]2(C)O`: the compound was classed as inactive in assay [1] and in [7]. In addition, the Potency entry in assay [4] and in [5] was “inactive” throughout. Moreover, the Potency in [6] is 2980 nM (active).

Consider `CC(C)(N)Cc1ccc(Cl)cc1`, for which the compound was called inactive in assay [1] and in assay [7]. For the same compound, the Potency entry in [9], in [4], in assay [8] and in assay [6] was “inactive” in each case.

Regarding `CC#Cc1cc(C)nc(Nc2ccccc2)n1`, the Potency result in assay [2], in assay [4], in [5] and in assay [6] was “inactive” each time. For the same compound, in assay [7], the compound was classed as inactive.

As for `Nc1c(Cl)c(F)nc(OCC(=O)O)c1Cl`, the result in assay [1], in assay [3] and in [7] was inactive. Besides, the Potency entry in assay [2], in assay [4], in assay [8], in assay [10] and in assay [6] was “inactive” each time.

Turning to `CNC(=O)Oc1cc(C)c(N(C)C)c(C)c1`, the compound was classed as inactive in assay [1], in assay [3] and in [7]. In addition, the Potency entry in assay [4], in assay [8] and in [5] was “inactive” in each case.

As for `[O-][Br+2]([O-])O`, the outcome in assay [1] and in [7] was inactive. Further, the Potency result in [8], in [10], in assay [5] and in [6] was “inactive” each time.

With `COC1=CC(=O)O[C@@H](/C=C/c2ccccc2)C1`, the Potency entry in assay [2], in assay [4] and in assay [5] was “inactive” each time. Besides, the compound was classed as inactive in assay [7].

For `CNC(=O)NC(O)C(Cl)(Cl)Cl` (stereo unspecified), the outcome in [1], in [3] and in assay [7] was inactive. For the same compound, the Potency entry in [2], in [4], in [8], in [10], in assay [5] and in [6] was “inactive” each time.

In the case of `Cc1ccc(Cl)c(O)c1`, the compound was classed as inactive in assay [1] and in assay [7]. Moreover, the Potency entry in [4], in assay [8] and in [6] was “inactive” throughout.

Take `COC(=O)c1ccccc1CS(=O)(=O)NC(=O)Nc1nc(OC)cc(OC)n1`: the compound was called inactive in assay [1], in assay [3] and in assay [7]. The Potency result in [2], in assay [4], in assay [8] and in assay [6] was “inactive” each time.
